# HSP90 refold inh: blocks HSP90-mediated luciferase refolding in reticulocyte lysate; 0.91% of 290,000 active; inhibition, % at 5.6 µM; Rabbit reticulocyte lysate, luciferase refolding luminescence, 3 h;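 active = inhibition above the screen-wide mean plus 3 SD, computed separately per campaign, cut at about 16% in these data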;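 also: 0% = DMSO wells and 100% = 60 µM geldanamycin wells; inhibitors lower the luminescence because luciferase stays unfolded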
# SENP8 block-1: inhibitors of human SENP8 protease; AID 602440; recombinant SENP8, Nedd8 substrate fluorescence; 0.64% of 360,000 active; inhibition, % at 20 µM; in the data active = inhibition mostly above about 40%, no sharp cut-off; inactive = mostly below about 27%
# Target sequence (Q96LD8 whole entry, looked up): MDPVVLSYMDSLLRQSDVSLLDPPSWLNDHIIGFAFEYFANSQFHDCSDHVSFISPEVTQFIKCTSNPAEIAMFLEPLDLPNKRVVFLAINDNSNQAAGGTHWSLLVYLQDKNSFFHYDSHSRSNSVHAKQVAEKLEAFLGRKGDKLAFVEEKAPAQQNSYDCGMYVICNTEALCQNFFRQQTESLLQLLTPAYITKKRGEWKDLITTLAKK
# SENP7 inh: SENP7 protease inhibition; Q9BQF6; 1.5% of 330,000 active; recombinant SENP7, Z-RLRGG-aminoluciferin luminescence, 40 min; inhibition, % at 5 µM;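 active = inhibition above about 50% at the single test dose, limit read from the data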;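 also: plate controls were DMSO with enzyme for no effect and no enzyme buffer wells for full effect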
# Target sequence (Q9BQF6 706-1050 limits assumed): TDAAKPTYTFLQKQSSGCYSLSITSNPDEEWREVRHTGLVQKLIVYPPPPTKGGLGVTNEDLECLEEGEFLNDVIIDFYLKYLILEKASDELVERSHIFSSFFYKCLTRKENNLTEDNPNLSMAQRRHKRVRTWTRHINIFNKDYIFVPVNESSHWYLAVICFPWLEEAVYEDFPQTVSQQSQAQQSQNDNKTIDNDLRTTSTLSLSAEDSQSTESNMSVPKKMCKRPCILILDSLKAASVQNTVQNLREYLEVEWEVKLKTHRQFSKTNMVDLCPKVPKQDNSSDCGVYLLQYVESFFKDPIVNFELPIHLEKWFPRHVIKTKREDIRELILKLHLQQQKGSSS
# SENP6 block: SENP6 protease inhibition. 1.8% of 330,000 active. Recombinant SENP6 catalytic domain, aminoluciferin luminescence. Q9GZR1. inhibition, % at 10 µM;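 active = inhibition above about 50% at the single tested dose, limit read from the data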;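 also: plate controls were DMSO wells with enzyme for no effect and DMSO wells lacking enzyme for full effect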
# SENP8 block-2: inhibitors of human SENP8 protease. Q96LD8. purified SENP8, Z-RLRGG-aminoluciferin cleavage, luminescence. inhibition, % at 10 µM. 1.2% of 330,000 active. AID 2540; in the data active = inhibition above about 50%
# An asterisk follows results filed as active; nt = not tested or not shown. Sampled rows, rich in hits. Any-hit rate of the full collection: about 2.8%.
SMILES,HSP90 refold inh,SENP8 block-1,SENP7 inh,SENP6 block,SENP8 block-2
O=C(N/N=C/c1ccccc1)c1ccc2c(c1)OCO2,16*,19,19,11,-2
CCOc1ccc(N=Nc2c(=O)[nH]n3c(C)cc(C)nc23)cc1,2,53*,-14,-3,-7
COc1cccc(-c2nn(C)c3sc(C(=O)N4CCOCC4)cc23)c1,27*,-24,3,9,3
C=CCn1cc(C(=O)NCCOC)c(=O)c2cc(S(=O)(=O)N(CC)CC)ccc21,2,4,7,-8,1
O=C(CSc1nc2ccccc2c(=O)n1-c1cccc(C(F)(F)F)c1)NC1CC1,1,16,1,32,-10
CCOC(=O)C1CCN(C(=O)c2c(C)oc3c2C(=O)c2ccccc2C3=O)CC1,6,60*,22,47,15
COc1ccc(-n2ncc3c(N4CCC(C)CC4)ncnc32)cc1,29*,-290,29,37,25
COC(=O)C1=CN(c2cc(C)cc(C)c2)C=C(C(=O)OC)C1c1cccc(F)c1,2,-400,10,-9,-7
Cc1ccc(CSc2nnc(SCC(=O)N/N=C/c3ccc(C(=O)O)cc3)s2)cc1,13,10,55*,92*,72*
COc1ccc(N2CCN(C(=O)CSc3ncccc3-c3nc4ccccc4[nH]3)CC2)cc1,3,-370,-4,7,-8
O=C(NNc1nc2ccc(F)cc2s1)c1cccc(F)c1,0,0,8,49,22
O=C(CSc1nnc(SCc2ccc(Cl)cc2)s1)N/N=C/c1ccc(C(=O)O)cc1,2,13,37,85*,65*
COc1ccc2noc3c2c1C(=O)c1ccccc1-3,nt,105*,57*,87*,80*
CCOC(=O)c1ccc(-c2ccc(/C=N/NC(=O)CN(c3ccccc3Br)S(C)(=O)=O)o2)cc1,16*,-403,0,-5,-10
NC(=O)C[n+]1cccc(C(=O)Nc2ccccc2)c1,1,13,-11,12,-5
C/C(=N\Nc1nc2ccccc2[nH]1)c1ccccn1,19*,-4,-1,59*,32
O=C(NCc1ccccn1)c1ccc(Cl)s1,-1,5,8,-7,6
Cc1c(C(=O)N2CCN(C(=O)c3ccccc3)CC2)oc2ccc(F)cc12,nt,-6,-2,1,-2
COc1ccc(C2C(C#N)=C(/N=C/N3CCN(C)CC3)OC3=C2C(=O)CC(C)(C)C3)cc1OC (stereo unspecified),0,5,50*,-27,-7
Cc1ccc(NC(=O)Nc2ccc3c(c2)CCC3)cc1,-3,1,-4,5,7
Cc1ccc(S(=O)(=O)Nc2ccccc2N=Cc2ccc([N+](=O)[O-])cc2[N+](=O)[O-])cc1,nt,29,nt,nt,nt
CCOC(=O)c1c2c(n(Cc3ccccc3)c1C)C(=O)C(=O)c1ccccc1-2,nt,100*,nt,nt,nt
CC(/C=C/c1ccc(OCc2ccccc2)cc1)=N\O,-5,6,70*,43,33
Cc1nn(-c2ccccc2)c(Cl)c1/C=N/Nc1nc2ccccc2[nH]1,-3,9,85*,52*,16
CCc1nnc2n1N=C(c1ccc(Cl)cc1Cl)CS2,3,11,2,-36,7
SMILES,HSP90 refold inh,SENP8 block-1,SENP7 inh,SENP6 block,SENP8 block-2
CCOC(=O)C1CCN(C(=O)c2sc3nc(-c4ccccc4)cn3c2C)CC1,0,5,-1,8,0
COc1ccc(N=[N+]([O-])c2ccc(OC)cc2)cc1,nt,41*,nt,nt,nt
CO/N=C/C(=N\Nc1ccc(OC)cc1)C(=O)c1ccc(OC)cc1,1,51*,1,0,-1
CCCC[n+]1ccn(C2=C([O-])c3ccccc3C(=O)/C2=N\S(=O)(=O)c2ccc(Br)cc2)c1,1,74*,22,49,-1
CSc1ccccc1NC(=O)Nc1cccc(Cl)c1Cl,7,5,1,6,-1
Cc1cccc(N(CC(=O)NCc2ccccc2)C(=O)Cn2nnc(-c3ccc(C)o3)n2)c1,4,10,0,2,2
Clc1ccccc1N=Nc1ccccn1,nt,57*,nt,nt,nt
NS(=O)(=O)c1ccc(N=Nc2ccc(O)c3ncccc23)cc1,-1,35,6,11,18
CCOC(=O)c1ccc2nc(NC(=O)C(C)C)sc2c1,4,-11,11,12,8
CCc1ccc(NC(=O)CN(c2ccc(OC)cc2)S(=O)(=O)c2c(C)[nH]c(=O)[nH]c2=O)cc1,8,15,-2,-1,-2
Cc1ccc2nc(-c3ccc(NC(=O)CCN4C(=O)c5ccccc5C4=O)cc3)sc2c1,-3,-377,-4,74*,51*
CC1(C)C(=O)C2(C(=O)NCc3ccccc3)CCC1C2 (stereo unspecified),17*,9,1,-11,-2
COc1ccc(C(=O)O/N=C(\N)c2ccc(Br)cc2)cc1,-2,14,26,26,-1
O=C(C1CCN(S(=O)(=O)c2cccnc2)CC1)N1CCN(c2ccccc2Cl)CC1,-2,11,-4,-7,6
Cc1[nH]n(-c2ccccc2)c(=O)c1/C=N/NC(=O)c1cccc([N+](=O)[O-])c1,4,52*,-1,9,0
CC(C)(C)c1ccc(OCc2ccc(C(=O)N/N=C/c3ccc(O)c(O)c3)cc2)cc1,17*,-65,5,10,-8
Cc1ccc(NC(=O)CN(C)C(=O)Cc2ccc3c(c2)CCC3)cc1,nt,3,1,-8,7
CC(=O)c1sc(Nc2cccc(C)c2)nc1C,-1,-401,12,4,4
CCOCC(=O)Nc1nc2ccc(S(C)(=O)=O)cc2s1,7,17,4,-2,2
CC(=O)Nc1cccc(C(=O)OCC(=O)NCc2ccc(F)cc2)c1,3,7,0,-21,1
O=c1nc(Nc2cccc(Cl)c2)oc2cc(Cl)oc(=O)c12,1,-17,-6,95*,95*
O=C(N=C1c2ccccc2CN1c1ccc(F)c(Cl)c1)c1cccnc1Cl,1,nt,61*,66*,62*
Cc1ccc(CNC(=O)C2CCN(S(=O)(=O)c3c(C)noc3/C=C/N(C)C)CC2)cc1,-3,5,-5,5,1
Cc1ccc(S(=O)(=O)Nc2ccccc2)cc1[N+](=O)[O-],nt,17,nt,nt,nt
N#Cc1c(/N=C/c2cc3ccccc3s2)sc2c1CCC2,9,10,-14,-24,-17
SMILES,HSP90 refold inh,SENP8 block-1,SENP7 inh,SENP6 block,SENP8 block-2
CC1=C(C)C(=O)C(N2CCOCC2)=CC1=O,1,47*,nt,nt,nt
Cc1cncc(NCc2ccc3c(c2)OCO3)n1,nt,-412,nt,nt,nt
O=S(=O)(Nc1ccc(-c2nc3cccnc3s2)cc1)c1ccccc1F,3,-468,38,83*,66*
COC(=O)c1ccc(NC(=O)c2ccc(NS(=O)(=O)c3cccc4cccnc34)cc2)cc1,17*,15,-1,-34,0
O=C(Nc1cccc(NC(=O)c2cccs2)c1)c1ccco1,1,15,3,-9,-2
O=c1c(O)c(-c2ccc(O)c(O)c2)oc2cc(O)cc(O)c12,-4,33*,3,53*,28
CN(c1c[nH]c(=O)[nH]c1=O)C1CCCCC1,-2,7,-5,7,-11
O=C(NC(=S)Nc1ccc2c(c1)C(=O)c1ccccc1C2=O)c1ccc(F)cc1,4,nt,64*,78*,52*
